{
  "source": "paper PMC12136788",
  "binders": {"B1": {"name": "chr14:95709946:95710881:-|three_prime_utr|ENSG00000100721|control|control|control (ssRNA)", "RNA": "GGGAGUUCUACAGUCCGACGAUCUCUGGGAGGAAUGGACAGACAGAGGAUGAGCUCUACCCAGGGCCUGCAGGACCUGCCUGUAGCCCACUCUGCUCGCCUUAGCACUACCACUCCUGCCAAGGAGGAUUCCAUUUGGCAGAGCAACAGAGGAUUGAGCAUCA"}, "B2": {"name": "chr5:138873012:138874556:-|CDS|ENSG00000146006|control|control|control (ssRNA)", "RNA": "GGGAGUUCUACAGUCCGACGAUCUUUAUUAUUUUUAUAGUGUUCAUCUCCAGGAAGUGCUGCCCUCCCACUUUAAGAAGAAUUAGGCAGUGCUCAAUGGUUCAGAACCACAGGCAGCUCCGAUCCCAAACACGACUCCAUAUGCAACAGAGGAUUGAGCAUCA"}, "B3": {"name": "chr5:72207278:72207408:+|3pUTR|ENSG00000131711|msi1_unk|total|mutant (ssRNA)", "RNA": "GGGAGUUCUACAGUCCGACGAUCAGAGAACAAUGACCUCAUUUUAUUUUCUAUGUCCGUUAUUUAUUUCAAAAUUAACAUUUCCGUUGAUUUUUGUCUGAUAAGUCUAUGUUUUGCACUGCUAACUAUGAUGAGGGUUUAAAACAACAGAGGAUUGAGCAUCA"}, "B4": {"name": "chr1:93866283:93869944:-|three_prime_utr|ENSG00000067334|control|control|control (ssRNA)", "RNA": "GGGAGUUCUACAGUCCGACGAUCUUUAUUUACUUAUUAAAGACGUUUGGAAAACUAACACCAUCAUCUAAAUUAAUUUACCAUAGACUGGCCCUGUUCAUACAGGAAUUUGUAUUUGGAAAAAGUUGAUUUGAGAAUCGAUUACAACAGAGGAUUGAGCAUCA"}, "B5": {"name": "chr16:30603633:30603734:-|3pUTR|ENSG00000156853|unk|total|mutant (ssRNA)", "RNA": "GGGAGUUCUACAGUCCGACGAUCGUUAAGUACCACAUUCUCCUCUAAACCUUGCCUACGACAUGUUUAAUACUUCAUCUACACCGCAGCCCUUCAGAUAAUCACAACCACUUUGCCCCCAAGUUUUCAGGUUAAGCCGCAUGACAACAGAGGAUUGAGCAUCA"}, "B6": {"name": "chr2:32224452:32224765:-|three_prime_utr|ENSG00000091106|control|control|control (ssRNA)", "RNA": "GGGAGUUCUACAGUCCGACGAUCUCGUGUGAGCAGUGAUGGAUGGCUUGCCUUCAUGGGUGUAUUUGAGAAUCUUAAGCAAUUAGUGUUUUUUGACUUUAGUACUAAAGAAUUUCUACCUGAUCCAGCAUUAGUCAGAAAACUCAACAGAGGAUUGAGCAUCA"}, "B7": {"name": "ENSG00000198589:be:win_6851|CDS|ENSG00000198589|bound_else_gene|NA|bound_elsewhere_windowed (ssRNA)", "RNA": "GGGAGUUCUACAGUCCGACGAUCAAGUUCCAAAGUUUCACUAUGGUACUCAUUACUCAACUGCAAGUUUUGUUCUUGCAUGGCUGCUAAGAAUAGAACCCUUUACAACUUAUUUCCUAAAUUUGCAAGGAGGCAAAUUUGAUCCAACAGAGGAUUGAGCAUCA"}, "B8": {"name": "chr9:15474029:15474130:-|CDS|ENSG00000164985|unk|FALSE|unique (ssRNA)", "RNA": "GGGAGUUCUACAGUCCGACGAUCAAGAAAAGAGCCGGAUAAAAAAGAGGGGAAGAAAGAAGUUGAAUCAAAAAGGAAAAAUUUAGCUAAAACAGGGGUUACUUCAACCUCCGAUUCUGAAGAAGAAGGAGAUGAUCAAGAAGGCAACAGAGGAUUGAGCAUCA"}, "B9": {"name": "chr12:57516587:57516808:-|three_prime_utr|ENSG00000175197|control|control|control (ssRNA)", "RNA": "GGGAGUUCUACAGUCCGACGAUCCCCCCACUUGGGCCACACUACCCACCUUUCCCAGAAGUGGCUACUGACUACCCUCUCACUAGUGCCAAUGAUGUGACCCUCAAUCCCACAUACGCAGGGGGAAGGCUUGGAGUAGACAAACAACAGAGGAUUGAGCAUCA"}, "B10": {"name": "chr8:42175261:42175472:-|3pUTR|ENSG00000104368|msi1|FALSE|unique (ssRNA)", "RNA": "GGGAGUUCUACAGUCCGACGAUCGUAUUCCUUUUGUGUACAGUGUGUAAAGUGUAAAUCCUUUUUCUUUAUAAACUUUAGAGUAGCAUGAGAGAAUUGUAUCAUUUGAACAACUAGGCUUCAGCAUAUUUAUAGCAAUCCAUGCAACAGAGGAUUGAGCAUCA"}, "B11": {"name": "chr7:80742675:80742739:-|3pUTR|ENSG00000075223|msi1_unk|FALSE|overlapping (ssRNA)", "RNA": "GGGAGUUCUACAGUCCGACGAUCGUAGCUUGACAAUUCAGUGACUUAAUAUCUAUUCCAUUUGUAUUGUACAUAAAAUUUUCUAGAAAUACACUUUUUUCCAAAGUGUAAGUUUGUGAAUAGAUUUUAGCAUGAUGAAACUGUCAACAGAGGAUUGAGCAUCA"}, "B12": {"name": "chr8:42175261:42175472:-|3pUTR|ENSG00000104368|msi1|total|mutant (ssRNA)", "RNA": "B10 RNA with U78C, A79C, U83C, A84C, U114C, A115C, U132C, A133C"}, "B13": {"name": "chr5:132696315:132696416:-|3pUTR|ENSG00000131437|msi1|FALSE|unique (ssRNA)", "RNA": "GGGAGUUCUACAGUCCGACGAUCGUUGUACUACUACUCUUCAAUUGUACUGUGCAGGGAAGUUGGGGGAACAGUUCAUACUAUAGAGAGUUACAGUUUAGAUGUAUGUGUAAAUCGAUUAGCUAUUUAUCCAACUACUGUAUACAACAGAGGAUUGAGCAUCA"}, "B14": {"name": "chr5:132696315:132696416:-|3pUTR|ENSG00000131437|msi1|total|mutant (ssRNA)", "RNA": "B13 RNA with U83C, A84C, U98C, A99C, U119C, A120C"}, "B15": {"name": "chr4:65323451:65323552:-|3pUTR|ENSG00000145242|msi1|total|mutant (ssRNA)", "RNA": "GGGAGUUCUACAGUCCGACGAUCAUCAAGAAAAAGUACAAUACAGGGUGUAUAUUUAUUUUUUGUGUUAUAAAGUUUACUUUCCGUUGCUCUUCCCGAGAUUAUCCGGUAAUAAAUGUGUAUAUACUGUAUAAUUUGCAAUAUCAACAGAGGAUUGAGCAUCA"}, "B16": {"name": "chr8:103332422:103332528:+|3pUTR|ENSG00000164930|msi1|FALSE|unique (ssRNA)", "RNA": "GGGAGUUCUACAGUCCGACGAUCUUUUUUAACAUUUAGAAUAUUACAUUUUGUAUUAUACAGUACCUUUCUCAGACAUUUUGUAGAAUUCAUUUCGGCAGCUCACUAGGAUUUUGCUGAACAUUAAAAAGUGUGAUAGCGAUACAACAGAGGAUUGAGCAUCA"}, "B17": {"name": "chr8:103332422:103332528:+|3pUTR|ENSG00000164930|msi1|total|mutant (ssRNA)", "RNA": "B16 RNA with U36C, A37C, U83C, A84C, U106C, A107C, U136C, A137C"}, "B18": {"name": "chr5:138184526:138184629:+|CDS|ENSG00000112984|unk|FALSE|unique (ssRNA)", "RNA": "GGGAGUUCUACAGUCCGACGAUCGUGCAUGCCCCACCUAUGCAACUGGGAUUCCCAUCCCUGCACUCGUUCAUCAAGGAACAUAGUCUUCAGGUAUCCCCCAGCUUAGAGAAAGGGGCUAAGGCAGACACAGGCCUUGAUGAUCAACAGAGGAUUGAGCAUCA"}, "B19": {"name": "chr5:141515350:141515460:-|3pUTR|ENSG00000131504|msi1_unk|FALSE|overlapping (ssRNA)", "RNA": "GGGAGUUCUACAGUCCGACGAUCCUCAGCUUUCCAUCCCCAGCUAGGAAGAAAGAAUGGCACUCUUGGGCUUGGCCCAGAAUUAGAGUUAUUAGAGCAAGAGAGAGCUUAGGAAGCAUGAGGGCAACUAUAGUGAGGCCUUAUCAACAGAGGAUUGAGCAUCA"}, "B20": {"name": "chr8:6757792:6757893:+|3pUTR|ENSG00000155189|msi1|FALSE|unique (ssRNA)", "RNA": "GGGAGUUCUACAGUCCGACGAUCAUUUAUUACAACUUGACAGCUCCAAGCUCUUAUUACUAAAGUAUUUAGUAUCUUGCAGCUAGUUAAUAUUUCAUCUUUUGCUUAUUUCUACAAGUCAGUGAAAUAAAUUGUAUUUAGGAACAACAGAGGAUUGAGCAUCA"}, "B21": {"name": "chr5:141515350:141515460:-|3pUTR|ENSG00000131504|msi1_unk|total|mutant (ssRNA)", "RNA": "B19 RNA with U44C, A45C, U83C, A84C, U92C, A93C, U109C, A110C, U130C, A131C"}, "B22": {"name": "chr11:70485313:70487720:-|CDS|ENSG00000162105|control|control|control (ssRNA)", "RNA": "GGGAGUUCUACAGUCCGACGAUCUGGGGCGACGUCACAGAGAUCAAAAGCCCGAUUCUCUCAGGCCCAAAGGCAAACGUUAUUAGUGAAUUGAACUCUAUCCUACAGCAAAUGAACCGAGAGAAAUUGGCAAAGCCGGGGGAACAACAGAGGAUUGAGCAUCA"}},
  "note": "Changes are numbered by the printed parent chain. The full ranking holds about 5,800 sequences; the median of “enrichment r” is about 0.54, and the highest 2% start at about 16. Many of the other results were omitted from the sample, so the highest values are more common in it than they were.",
  "data": [
    {"target": "MSI1 full-length (mouse, UniProt Q61474 1-362)", "sequence (Q61474 whole entry)": "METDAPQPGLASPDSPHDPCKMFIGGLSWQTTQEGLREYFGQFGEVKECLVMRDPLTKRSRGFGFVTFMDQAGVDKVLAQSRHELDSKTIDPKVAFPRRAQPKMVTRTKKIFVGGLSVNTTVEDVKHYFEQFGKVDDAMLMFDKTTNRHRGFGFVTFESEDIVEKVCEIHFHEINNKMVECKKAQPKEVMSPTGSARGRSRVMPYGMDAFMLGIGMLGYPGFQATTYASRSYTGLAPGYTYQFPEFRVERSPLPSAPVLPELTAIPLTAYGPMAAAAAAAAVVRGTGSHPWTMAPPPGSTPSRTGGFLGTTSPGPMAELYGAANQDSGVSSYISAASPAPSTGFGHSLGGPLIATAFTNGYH", "assay": "nsRBNS (natural sequence RNA bind-n-seq); RBNS binding buffer (assumed for nsRBNS): 25 mM Tris pH 7.5, 150 mM KCl, 3 mM MgCl2, 0.01% Triton X-100, 500 ug/ml BSA, 20 U/ml SUPERase-In, 4 C; UNK is unkempt and MSI1 is Musashi-1; names of the RNAs are library labels; protein concentration not given here; high values mean tight binding", "units": {"binding signal": "enrichment R"}, "values": [
      {"binder": "B1", "binding signal": 0.347},
      {"binder": "B2", "binding signal": 1.88},
      {"binder": "B3", "binding signal": 0.411},
      {"binder": "B4", "binding signal": 0.451},
      {"binder": "B5", "binding signal": 1.38},
      {"binder": "B6", "binding signal": 3.3},
      {"binder": "B7", "binding signal": 0.297},
      {"binder": "B8", "binding signal": 0.83},
      {"binder": "B9", "binding signal": 0.549},
      {"binder": "B10", "binding signal": 33.5},
      {"binder": "B11", "binding signal": 6.36},
      {"binder": "B12", "binding signal": 0.424},
      {"binder": "B13", "binding signal": 19.9},
      {"binder": "B14", "binding signal": 0.609},
      {"binder": "B15", "binding signal": 1.51},
      {"binder": "B16", "binding signal": 51.5},
      {"binder": "B17", "binding signal": 0.818},
      {"binder": "B18", "binding signal": 0.612},
      {"binder": "B19", "binding signal": 28.2},
      {"binder": "B20", "binding signal": 1.46},
      {"binder": "B21", "binding signal": 0.337},
      {"binder": "B22", "binding signal": 0.762}
    ]}
  ]
}
